Data on 9 compounds can be found in PubChem BioAssay (Tox21).

Records with an inconclusive call do not appear. The source made the active and inactive calls. Unless noted, calls follow the shape of the dose curve; as a rule, active = well fitted curve in the direction sought with a large enough effect in the repeat runs; inconclusive = weak or mixed curves; inactive = no such curve, though single readings can be large; an effect the other way counts as inactive or inconclusive.

Test [1] in a line: A CellTox Green Cytotoxicity Assay to monitor cytotoxicity in HEK293 cells - 32 hour (AID 1224881). Also: nearly all actives have a fitted effect of over 40% in size. A digest of the protocol:
(§1)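 HEK293 cells, 600/well, were preincubated 5 hours and then exposed to compounds at 37 C for up to 40 hours. A cell-impermeant cyanine dye staining dead-cell DNA was read by fluorescence at 0, 8, 16, 24, 32 and 40 h time points.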

Test [2] can be described thus: A CellTox Green Cytotoxicity Assay to monitor cytotoxicity in HepG2 cells - 32 hour (AID 1224883). Also: nearly all actives have a fitted effect of over 50% in size. A digest of the protocol: (§2)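 HepG2 cells, 600/well, preincubated 5 h with CellTox Green dye, then exposed to Tox21 compounds in DMSO at 37 C for up to 40 h. Dead-cell DNA fluorescence read at the indicated time point.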
Test [3] can be described thus: A CellTox Green Cytotoxicity Assay to monitor cytotoxicity in HEK293 cells - 8 hour (AID 1224884). Also: nearly all actives have a fitted effect of over 35% in size. A digest of the protocol:
as §1

Test [4] can be described thus: qHTS RealTime-Glo MT Cell Viability Assay in HepG2 cells - 16 hour (AID 1224885). Also: nearly all actives have a fitted effect of over 50% in size. In short, it runs like this: (§3)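 HepG2 cells were seeded at 600 cells/well together with NanoLuc luciferase and a cell-permeant prosubstrate, preincubated 5 h at 37 C/5% CO2, then pin-dosed with compounds in DMSO. Nonlytic luminescence from viable cells was read at each time point.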
On the technique in general: In qHTS, concentration-response curves come from the screen itself.

Test [5] can be described thus: qHTS RealTime-Glo MT Cell Viability Assay in HEK293 cells - 24 hour (AID 1224886). Also: top concentration of the series differs between compounds; nearly all actives have a fitted effect of over 50% in size. A digest of the protocol:
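HEK293 cells were seeded at 600 cells/well together with NanoLuc luciferase and cell-permeant prosubstrate, preincubated 5 h at 37 C/5% CO2, then given compound in DMSO by pintool. Luminescence from viable-cell prosubstrate reduction was read repeatedly over 40 h.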

Test [6] can be described thus: qHTS RealTime-Glo MT Cell Viability Assay in HEK293 cells - 8 hour (AID 1224887). Also: nearly all actives have a fitted effect of over 50% in size. Also: potency is read from the fitted curve at half-maximal effect. In short, it runs like this: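 600 cells/well were plated with the nonlytic NanoLuc/prosubstrate reagent, pre-incubated 5 h, then given 23 nL of compound in DMSO. Incubation at 37 C for 40 h, with luminescence from viable-cell-reduced substrate read repeatedly from 0 h.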
A short description of test [7]: A CellTox Green Cytotoxicity Assay to monitor cytotoxicity in HEK293 cells - 16 hour (AID 1224888). Also: nearly all actives have a fitted effect of over 35% in size. A digest of the protocol:
as §1

The nature of test [8]: qHTS RealTime-Glo MT Cell Viability Assay in HepG2 cells - 0 hour (AID 1224889). Also: nearly all actives have a fitted effect of over 50% in size. A digest of the protocol: as §3
Test [9] is described as follows: A CellTox Green Cytotoxicity Assay to monitor cytotoxicity in HepG2 cells - 8 hour (AID 1224890). Also: nearly all actives have a fitted effect of over 45% in size. In short, it runs like this:
as §2

The nature of test [10]: qHTS assay to identify small molecule antagonists of the estrogen receptor alpha (ER-alpha) signaling pathway using the BG1 cell line in the presence of 0.1 nM 17-beta-estradiol - cell viability counter screen (AID 1259241). Also: nearly all actives have a fitted effect of over 40% in size. A digest of the protocol: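 Cells were plated and left 24 hr, compounds in DMSO were pinned in, 17beta-estradiol was added to 0.1 nM final, and after 22 hr CellTiter-Fluor reagent was added for 30 min before fluorescence was read.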

The nature of test [11]: qHTS assay to identify small molecule antagonists of the androgen receptor (AR) signaling pathway using the MDA cell line in the presence of 0.5 nM R1881 - cell viability counter screen (AID 1259242). Also: nearly all actives have a fitted effect of over 45% in size. In short, it runs like this: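 MDA-kb2 cells (MMTV-luciferase, AR/GR responsive) were treated with compounds plus 0.5 nM R1881 (final) for 16 hr at 37C, 0% CO2. Viability was then read in the same wells as live-cell protease fluorescence (CellTiter-Fluor, 30 min).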

Test [12] concerns the target Estrogen receptor (Homo sapiens) (UniProt P03372). The experiment in a line: qHTS assay to identify small molecule antagonists of the estrogen receptor alpha (ER-alpha) signaling pathway using the BG1 cell line in the presence of 0.1 nM 17-beta-estradiol (AID 1259244). Also: nearly all actives have a fitted effect of over 50% in size. A digest of the protocol: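 VM7Luc4E2 cells (endogenous full-length ER-alpha, 4×ERE-luciferase), kept 5 days in phenol red-free, charcoal-stripped FBS medium; 4,000 cells/well. Compounds added with 0.1 nM (final) 17beta-estradiol, 22 hr at 37C; luminescence read with ONE-Glo after 30 min.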

A short description of test [13]: qHTS assay to identify small molecule HDAC inhibitors - cell viability counter screen (AID 1259365). A digest of the protocol: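 Counter screen in wild-type HCT-116 cells: compounds dissolved in DMSO are pin-transferred onto overnight-plated cells and left 2hr at 37C. ATP-based CellTiter-Glo luminescence then measures viable cells.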
Test [14] in a line: qHTS assay to identify small molecule agonists of the sonic hedgehog signaling (Shh) pathway - cell viability counter screen (AID 1259366). Also: nearly all actives have a fitted effect of over 50% in size. In short, it runs like this: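 Cells are plated at 2,000 per well and left 4hr at 37C, 5% CO2 before compound addition. After 23hr of treatment, CellTiter-Fluor reagent is added for 1hr at 37C and fluorescence is measured.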
A short description of test [15]: qHTS assay to identify small molecule antagonists of the sonic hedgehog signaling (Shh) pathway - cell viability counter screen (AID 1259367). Also: nearly all actives have a fitted effect of over 55% in size. A digest of the protocol: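 After a 4 hr settling period, 3T3 Gli1-Luc cells were treated with DMSO-dissolved chemicals and conditioned medium, kept 24 hr at 37C in 5% CO2, and assayed for viability by CellTiter-Fluor fluorescence following 1 hr reagent incubation.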

Test [16] is described as follows: qHTS assay to identify small molecule agonists of the sonic hedgehog signaling (Shh) pathway (AID 1259368; calls by dose curve;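 also: NIH/3T3-derived 3T3Gli1-Luc cells carrying a stable Gli1-driven firefly luciferase reporter; series mostly up to about 92 µM; nearly all actives have a fitted effect of over 15% in size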). A digest of the protocol:
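NIH/3T3-derived 3T3Gli1-Luc cells with stably integrated Gli1-driven firefly luciferase, 2,000 cells/well, compounds added after 4 hr. Incubated 24 hr at 37C, 5% CO2; luminescence read after 30 min with luciferase reagent at room temperature.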

A short description of test [17]: A CellTox Green Cytotoxicity Assay to monitor cytotoxicity in HepG2 cells - 0 hour (AID 1224882). Also: nearly all actives have a fitted effect of over 35% in size. Also: potency is read from the fitted curve at half-maximal effect. A digest of the protocol:
as §2

The nature of test [18]: qHTS assay to identify small molecule phospholipidosis (PLD) inducers (AID 1259344; active = well fitted curve in the direction sought with a large enough effect; an effect the other way counts as inactive or inconclusive). In short, it runs like this:
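HepG2 cells grown on collagen I take up LipidTOX Red while exposed to compound for 24 h; after fixation they are imaged at 20x and pit metrics are extracted.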

The nature of test [19]: qHTS assay to identify small molecule HDAC inhibitors (AID 1259364). Also: top concentration of the series differs between compounds; nearly all actives have a fitted effect of over 45% in size. A digest of the protocol: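 Wild-type HCT-116 cells, plated overnight at 37 C, exposed to compounds 2 hr at 37 C; luminogenic HDAC-Glo substrate then added 30 min at room temperature. Luminescence reports relative endogenous class I/II HDAC activity.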

Sequence of Estrogen receptor (Homo sapiens) (P03372 whole entry, looked up): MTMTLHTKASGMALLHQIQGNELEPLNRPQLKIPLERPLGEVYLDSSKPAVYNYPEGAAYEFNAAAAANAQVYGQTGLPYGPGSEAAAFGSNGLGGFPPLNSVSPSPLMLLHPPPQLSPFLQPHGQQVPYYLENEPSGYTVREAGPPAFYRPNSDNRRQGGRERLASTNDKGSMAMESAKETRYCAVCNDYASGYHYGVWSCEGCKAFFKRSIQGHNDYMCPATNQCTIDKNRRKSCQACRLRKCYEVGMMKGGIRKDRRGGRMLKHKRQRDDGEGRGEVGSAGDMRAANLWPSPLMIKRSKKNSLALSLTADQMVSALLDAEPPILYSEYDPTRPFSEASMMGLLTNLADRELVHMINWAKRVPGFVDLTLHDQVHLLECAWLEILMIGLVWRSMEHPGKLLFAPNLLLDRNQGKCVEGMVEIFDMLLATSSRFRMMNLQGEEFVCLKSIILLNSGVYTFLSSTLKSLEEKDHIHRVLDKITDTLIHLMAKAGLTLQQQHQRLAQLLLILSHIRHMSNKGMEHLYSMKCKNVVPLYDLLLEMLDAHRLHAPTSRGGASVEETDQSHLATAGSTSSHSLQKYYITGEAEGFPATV

Regarding `C1CCC2OC2C1` (stereo unspecified), the Potency result in test [1], in test [2], in test [3], in [4], in [5] and in test [6] was “inactive” each time. Moreover, the Potency entry in test [7], in [8], in test [9], in [10], in test [11] and in test [12] was “inactive” throughout. Further, the Potency result in test [14] and in [15] was “inactive” throughout. For the same compound, the compound was classed as inactive in test [13] and in [16].

In the case of `O=C(/C=C/c1ccc(O)c(O)c1)O[C@@H]1C[C@](O)(C(=O)O)C[C@@H](O)[C@H]1O`, the Potency entry in test [1], in test [2], in test [3], in [4], in [5] and in [6] was “inactive” each time. For the same compound, the Potency result in [7], in test [8], in test [9], in [10], in test [11] and in test [14] was “inactive” in each case. For the same compound, the compound was classed as inactive in [13] and in test [16].

In the case of `Cc1ccc(O)c([C@H](CCN(C(C)C)C(C)C)c2ccccc2)c1`, the Potency result in test [1], in [17], in [3], in test [4], in test [5] and in test [6] was “inactive” throughout. The Potency entry in test [8], in test [9], in [10], in [18], in [19] and in test [14] was “inactive” each time. Moreover, the Potency result in test [15] was “inactive”. For the same compound, the outcome in [13] and in [16] was inactive.

On to `COC(Cc1ccccc1)OC`, for which the Potency entry in test [1], in [2], in test [3], in [4], in test [5] and in [7] was “inactive” each time. For the same compound, the Potency result in test [8], in test [9], in [10], in [11], in test [12] and in test [19] was “inactive” in each case. For the same compound, the Potency result in test [14] and in test [15] was “inactive” in each case. The call in test [16] was inactive.

As to `NCCCOCCOCCOCCCN`, the Potency entry in [1], in test [17], in [3], in test [4], in [5] and in [7] was “inactive” each time. The Potency result in test [8], in [9], in test [10], in [11], in test [12] and in test [19] was “inactive” in each case. Moreover, in test [16], the call was inactive.

As to `CCCCOc1ccc(CC(=O)NO)cc1`, the Potency result in test [1], in [17], in test [7], in test [8], in test [9] and in test [10] was “inactive” throughout. Further, the Potency result in test [11], in test [18] and in test [19] was “inactive” throughout. The Potency in test [6] is 2.13 µM (active). In [16], the outcome was inactive.

Turning to `COc1ccc2[nH]c(S(=O)Cc3ncc(C)c(OC)c3C)nc2n1` (stereo unspecified), the Potency result in [1], in [2], in test [3], in test [4], in test [5] and in test [6] was “inactive” throughout. The Potency result in test [7], in test [8], in test [9], in test [10], in test [11] and in test [12] was “inactive” each time. The Potency result in test [18], in [19], in test [14] and in [15] was “inactive” each time. The compound was classed as inactive in [13] and in test [16].

Take `O=C(O)[C@@H]1[C@H]2C[C@H]3c4[nH]c5ccccc5c4CCN3C[C@@H]2CC[C@@H]1O`: the Potency entry in test [1], in test [3], in test [4], in test [5], in test [6] and in test [7] was “inactive” throughout. In addition, the Potency result in test [8], in test [10], in test [11], in test [12], in [18] and in test [19] was “inactive” each time. Further, the Potency entry in test [14] and in test [15] was “inactive” in each case. Further, the Potency in test [17] is 10.7 µM (active). Besides, the call in test [16] was inactive.

Regarding `Oc1ccc(Sc2ccc(O)cc2)cc1`, the Potency result in [1], in test [17], in [3], in test [4], in test [8] and in [9] was “inactive” each time. Besides, the Potency result in test [10], in test [11], in [12], in test [14] and in test [15] was “inactive” throughout. Also, the result in test [13] and in [16] was inactive.
